EPAC2 antag = qHTS for Antagonist of cAMP-regulated guanine nucleotide exchange factor 2 (EPAC2): primary screen; Rap guanine nucleotide exchange factor 4 (Homo sapiens), Q8WZA2; 360,000 tested, 0.18% active; AID 720708, 2013; Potency, µM (titrated, usually from 114 µM), for inactives: top-dose activity, negative = inhibition, most hits filed as inhibitors; EPAC2 GEF exchange of Rap1B-BODIPY-GDP, fluorescence; further: on the % scale 0 is the no-effect control and ±100 the full control effect; nearly all actives have a fitted effect of over 45% in size
RGS4 inh = Inhibitors of Regulator of G Protein Signaling (RGS) 4: qHTS | 390,000 tested, 0.039% active | Potency, µM (highest dose often 114 µM), for inactives: top-dose activity change, negative = inhibition, actives largely listed as inhibitors | Transcreener GDP fluorescence polarization, RGS4-accelerated GTP hydrolysis | AID 504845, 2011 | Regulator of G-protein signaling 4 (Homo sapiens), P49798; further: on the % scale 0 is the no-effect control and ±100 the full control effect; nearly all actives have a fitted effect of over 75% in size
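MLSMR compounds (23 nl, pin-transferred) preincubated 10 min at room temperature with a 500nM (2x) first reagent, then RGS4 at 900nM (2x) plus Transcreener GDP mix added; fluorescence polarization (620/688 nm) read before and after 90 min at 30 °C.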
EPAC2 ag = qHTS for Agonist of cAMP-regulated guanine nucleotide exchange factor 4 (EPAC2): primary screen. EPAC2 activation, biochemical qHTS; response scale: 100% = 6.5 mM cAMP response. Potency, µM (highest dose often 154 µM), without a hit: at the top dose activation, actives largely listed as activators. 360,000 tested, 0.079% active. AID 720711, 2013; further: nearly all actives have a fitted effect of over 50% in size
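Readout is BODIPY fluorescence (480 nm excitation, 540 nm emission), which falls as labeled GDP is exchanged off Rap1B. EPAC2 at 100 nM acted on 250 nM RAP1B-BODIPY-GDP with 50 uM GDP present.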
EPAC1 agonist = qHTS for Agonist of cAMP-regulated guanine nucleotide exchange factor 3 (EPAC1): primary screen; 360,000 tested, 0.073% active; Rap guanine nucleotide exchange factor 3 (Homo sapiens), O95398; EPAC1 agonist qHTS, biochemical assay; response scale: 100% = response to 6.5 mM cAMP; Potency, µM (titrated, usually from 154 µM), for the others: top-dose activation, usual class: activators; further: nearly all actives have a fitted effect of over 60% in size
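Fluorescent GDP-exchange assay: 100 nM EPAC1 with 250 nM Rap1B preloaded with BODIPY-GDP and 50 uM GDP; compounds tested as concentration series, 5 min at room temperature, then read every 5 min for 30 min (ex 480/em 540 nm); normalized to 6.5 mM cAMP.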
BRCA1 expr up = qHTS Assay to Identify Small Molecule Activators of BRCA1 Expression. MCF7-BRCA1-FFLuc reporter, luminescence, 48 h; response scale: scaled: vehicle 0%, 10 µM genistein 100%. Potency, µM (highest dose often 46.1 µM), inactives show at the highest dose activation, actives largely listed as activators. 380,000 tested, 1.1% active; further: nearly all actives have a fitted effect of over 80% in size
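Reporter cells (MCF7, BRCA1 promoter-firefly luciferase) received library compounds across a concentration series for 48 h. End-point luminescence was measured and concentration-effect curves derived after normalization.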
EPAC1 antag = qHTS for Antagonist of cAMP-regulated guanine nucleotide exchange factor 3 (EPAC1): primary screen; Rap guanine nucleotide exchange factor 3 (Homo sapiens), O95398; EPAC1 GEF assay, Rap1b-BODIPY-GDP exchange fluorescence; Potency, µM (series often up to 115 µM), for inactives: at the top dose activity change, negative = inhibition, hits mostly inhibitors; 360,000 tested, 0.14% active; AID 720709, 2013;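 further: plate controls were vehicle for no effect and positive control for full effect; nearly all actives have a fitted effect of over 50% in size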
The depositor's hits bear a star; u = inconclusive; x = not tested or not shown; ! = not active in a repeat; [ ] = remark or other dose. Only some compounds are listed: those with a hit (about 1.3% of all), similar ones and a draw of the others. The call rests on the fitted dose curve; in most records, active means well fitted curve in the direction sought with a large enough effect; inconclusive means small, poorly fitted or top-dose-only effect, or another doubt; inactive means no such curve, though single readings can be large; an effect the other way counts as inactive or inconclusive. Potency means the concentration at half of the fitted maximal effect.

SMILES | EPAC2 antag | RGS4 inh | EPAC2 ag | EPAC1 agonist | BRCA1 expr up | EPAC1 antag
Cc1nc2nc(-c3ccccc3)[nH]n2c(=O)c1Cc1ccccc1 | 8% | -7% | 6% | -8% | 59% | -4%
O=C(Nc1nc(-c2ccc(-c3ccccc3)cc2)cs1)C1=COCCO1 | 3% | 33% | -6% | -2% | -25% | 2%
Cc1nc2ccc(NC(=O)c3ccc(S(=O)(=O)N(C)C)cc3)cc2s1 | 3% | 18% | 2% | 6% | -1% | -6%
O=C(CCSc1ccccc1Cl)Nc1cccc([N+](=O)[O-])c1 | -13% | -6% | -7% | 7% | u | -22%
Cc1cccc2nc(CSc3ccc(Cl)cc3)cn12 | -12% | 25% | 15% | 3% | 4.5µM* | u
O=C1C=CC(=O)c2c(O)c(N3CCN(CCOCCO)CC3)c(Br)c(O)c21 | -14% | u | -7% | -9% | -78% | 45µM*
O=C(COc1ccc(F)cc1)Nc1nccs1 | 182% | 9% | 35µM* | -1% | u | -8%
NC(=S)N=Nc1c(O)cc(O)c2[nH]c(=O)ccc12 | -29% | u | 7% | 8% | -3% | 50µM*
C[C@]12CC[C@@H]3c4ccc(OS(=O)(=O)O)cc4CC[C@H]3[C@@H]1CCC2=O | 5% | -7% | 10% | -23% | 1% | 22µM*!
Cn1c(=O)n(CCOc2ccccc2Cl)c2ccccc21 | -5% | 5% | 0% | -3% | 5µM* | -13%
Cc1cc(C(=O)CSc2nnc(N)s2)c(C)n1C1CC1 | -6% | -14% | 3% | 1% | 7.9µM* | -3%
Cc1cccc(N=c2oc3cc(O)ccc3cc2C(N)=O)c1 | -1% | -2%[11.4 µM] | -5% | 4% | 11µM* | -7%
COc1ccc(/C=C2\SC(=O)N(CCNC(=O)C3CC4C=CC3C4)C2=O)cc1 (configuration not stated) | -13% | 3% | 23% | 10% | 5.6µM* | u
C=CCn1cnc2scc(-c3ccc(C)c(C)c3)c2c1=O | u | -13% | 12% | 1% | -27% | 0%
COc1ccc(Nc2oc(-c3cccs3)nc2C#N)cc1 | 1% | 32% | -9% | 9% | 1.4µM* | -1%
COc1ccc(C(=O)NCC(=O)NCC(=O)OCC(=O)c2ccc(C)cc2)cc1 | 14% | -10% | -5% | 3% | -8% | 7%
CCN(CC)c1ccc(NC(=O)c2cccc(C)c2OC)c(C)c1 | -7% | 17% | 13% | 13% | 4.5µM* | -5%
CSc1nsc(SC)c1C(=O)NCCNS(=O)(=O)c1ccc(C)cc1 | -6%[57.1 µM] | 1% | -16% | 0% | -26% | 2%
CC(C)[C@@H](CO)NC(=O)[C@H]1O[C@@H](n2cnc3c(N)ncnc32)[C@H](O)[C@@H]1O | 3% | x | 5% | 6% | -7% | u
Cc1cc(C)n2nc(C(=O)OCCOc3cccc(Br)c3)nc2n1 | -8% | 27% | 8% | 3% | 0% | 0%
COc1ccc(/C=C2/SC(=S)N(c3ccc(S(=O)(=O)Nc4nccs4)cc3)C2=O)cc1 | 0% | -36% | -7% | 7% | -8% | 71µM*
CCOc1ccccc1C(=O)Nc1nccs1 | 6% | 14% | 9% | 0% | -2% | -22%
CCN(C(=O)Cn1ccc(C(F)(F)F)n1)c1c(N)n(Cc2ccccc2)c(=O)[nH]c1=O | -1% | 12% | 2% | -5% | -15% | -1%
O=C(NCCC(=O)N1CCCCC1)c1ccc(Br)cc1 | 6% | -7% | 4% | -15% | 10µM* | 4%

Screening data (PubChem BioAssay)
